Source: PubChem BioAssay
Activity calls are given as the source filed them.

How the values were obtained:
Albumin (Bos taurus) = Albumin (Bos taurus) (UniProt P02769); assay: bovine serum albumin binders on microarray, profiling panel, artefact control for SMM control protein annotation, biochemical, small-molecule microarray, Alexa647 label, 635/667 nm fluorescence (AID 1118); conditions: BSA-A647 binding, fluorescence 635 nm, higher = more signal;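 note: score merges 667 nm emission intensity and signal-to-noise per printed compound spot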
[1] = small-molecule microarray binders of probe aXIP, primary screen, biochemical, NeuroSMM set, 635/667 nm fluorescence (AID 1119); conditions: higher = more signal, called active from +8 up or from −8 down;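 note: probe is the protein aXip251-270 applied at 1 µg/mL to compound-printed slides; binding of probe to printed compounds measured as 667 nm fluorescence plus signal to noise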
[2] = small-molecule binders of probe aNOTCH3, primary screen, biochemical, small-molecule microarray, 635/667 nm fluorescence (AID 1120); conditions: higher = more signal;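 note: probe is a biotin-tagged antibody raised against NOTCH3 rather than NOTCH3 protein; score merges spot fluorescence near 667 nm with spot signal to noise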
[3] = small-molecule binders of probe aNOTCH2, primary screen, biochemical, small-molecule microarray, 635/667 nm fluorescence (AID 1121); conditions: higher = more signal;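 note: score merges feature fluorescence read at 667 nm with its signal to noise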
[4] = target: Carbonic anhydrase 2 (Homo sapiens) (UniProt P00918); assay: CAII small-molecule binders, profiling panel, biochemical, small-molecule microarray, Alexa647-labelled CAII (AID 1122); conditions: CAII-A647 binding fluorescence, higher = more signal
[5] = COS7 lysate on small-molecule microarray, probe aHis, 635 nm (AID 1123); conditions: COS7 cell lysate, fluorescence, higher = more signal;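 note: z-score combines 667nm fluorescence intensity with signal-to-noise per printed compound spot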
[6] = compound binding in COS7 lysate, probe aLAP1, primary screen, cell lysate, small-molecule microarray (AID 1124); conditions: probe aLAP1, fluorescence, higher = more signal;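 note: lysate comes from COS7 cells expressing LAP1 and is applied at 0.3 µg/mL; score merges spot fluorescence near 667 nm with signal-to-noise over triplicate slides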
Sam68 (KHDRBS1) = assay: Sam68 small-molecule binders, primary screen, biochemical, small-molecule microarray, 635 nm fluorescence (AID 1125); conditions: small-molecule microarray binding, higher = more signal;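 note: score merges 667 nm channel intensity with signal to noise over triplicate slides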
[7] = tested on: Chordin-like protein 2 (CHRDL2); assay: CHRDL2 small-molecule binders, primary screen, biochemical, small-molecule microarray, 635 nm fluorescence (AID 1126); conditions: small-molecule microarray binding, fluorescence 635 nm; higher = more signal;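 note: printed compound slides probed with Chrdl2 protein at 4 µg/mL for 1 h at 4 C; score merges 667 nm emission intensity with signal to noise over three replicate slides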
[8] = target: Concanavalin-A (Canavalia ensiformis) (UniProt P02866); assay: ConA small-molecule binders, primary screen, artefact control for SMM control protein annotation, biochemical, small-molecule microarray, Alexa647 label, 635 nm (AID 1127); conditions: ConA-A647 binding fluorescence, higher = more signal;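 note: z combines 667 nm emission intensity with signal-to-noise across three replicate slides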
[9] = anti-His antibody binders, primary screen, artefact control for SMM control protein annotation, biochemical, small-molecule microarray, 635 nm fluorescence (AID 1128); conditions: anti-His Alexa647 antibody binding, higher = more signal;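 note: score merges feature fluorescence with signal-to-noise for each printed compound spot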
[10] = tested on: Human papillomavirus type 1a E7 protein (residues 1-88); assay: HPV1a E7 small-molecule binders, primary screen, biochemical, small-molecule microarray, residues 1-88, 635 nm (AID 1129); conditions: small-molecule microarray binding, fluorescence 635 nm; higher = more signal
[11] = target: Focal adhesion kinase 1 (Homo sapiens) (UniProt Q05397); assay: small-molecule microarray binders of FAK, primary screen, biochemical, 635/667 nm fluorescence, BSA, DTT (AID 1130); conditions: PTK2 binding, 635 nm fluorescence, higher = more signal;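 note: composite of spot emission at 667 nm and signal to noise over triplicate slides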
[12] = tested on: Fibrinogen (Alexa647-labelled); assay: fibrinogen binders on compound microarrays, profiling panel, artefact control for SMM control-protein annotation, biochemical, small-molecule microarray, 635/667 nm fluorescence (AID 1131); conditions: fibrinogen-A647 binding fluorescence, higher = more signal;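 note: z-score merges 667 nm fluorescence with per-spot signal-to-noise over triplicate slides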
[13] = target: Follistatin (Homo sapiens) (UniProt P19883); assay: follistatin binders on small-molecule microarrays, primary screen, biochemical, small-molecule microarray, 635/667 nm fluorescence (AID 1132); conditions: FST binding, 635 nm fluorescence, higher = more signal
[14] = target: Fibroblast growth factor 2 (Homo sapiens) (UniProt P09038); assay: FGF2 binders on small-molecule microarrays, primary screen, biochemical, small-molecule microarray, 635/667 nm fluorescence (AID 1133); conditions: small-molecule microarray binding, FGF2, fluorescence 635/667; higher = more signal
[15] = mitochondrial membrane potential change in A549 cells, profiling panel, cell-based, JC-1 fluorescence, basal, 24 h, 100 nL (AID 1138); conditions: higher = more signal;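 note: A549 lung adenocarcinoma cells under basal conditions with no added stimulus; test concentration not given here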
Lefty1 = Lefty1 binders on small-molecule microarrays, primary screen, biochemical, small-molecule microarray, 635/667 nm fluorescence (AID 1139); conditions: small-molecule microarray binding, fluorescence 635/667; higher = more signal
[16] = tested on: wheat germ agglutinin (Triticum aestivum), Alexa647-labelled; assay: wheat germ agglutinin binders on compound microarrays, profiling panel, artefact control for SMM control-protein annotation, biochemical, small-molecule microarray, 635/667 nm fluorescence (AID 1140); conditions: WGA-A647 binding, 635 nm fluorescence, higher = more signal;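 note: score merges 667 nm feature emission with signal to noise over triplicate slides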
[17] = target: Luciferin 4-monooxygenase (Photinus pyralis) (UniProt P08659); assay: firefly luciferase enzyme inhibitors, primary screen, biochemical, luminescence, purified enzyme, 2006 set (AID 1141); conditions: SteadyGlo luminescence, 30 min, higher = more signal, called active from +8 up or from −8 down;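 note: cell-free assay with purified firefly luciferase at 100 ng per well in PBS; test concentration not given here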
Chain of Luciferin 4-monooxygenase (Photinus pyralis) (P08659 whole entry, looked up): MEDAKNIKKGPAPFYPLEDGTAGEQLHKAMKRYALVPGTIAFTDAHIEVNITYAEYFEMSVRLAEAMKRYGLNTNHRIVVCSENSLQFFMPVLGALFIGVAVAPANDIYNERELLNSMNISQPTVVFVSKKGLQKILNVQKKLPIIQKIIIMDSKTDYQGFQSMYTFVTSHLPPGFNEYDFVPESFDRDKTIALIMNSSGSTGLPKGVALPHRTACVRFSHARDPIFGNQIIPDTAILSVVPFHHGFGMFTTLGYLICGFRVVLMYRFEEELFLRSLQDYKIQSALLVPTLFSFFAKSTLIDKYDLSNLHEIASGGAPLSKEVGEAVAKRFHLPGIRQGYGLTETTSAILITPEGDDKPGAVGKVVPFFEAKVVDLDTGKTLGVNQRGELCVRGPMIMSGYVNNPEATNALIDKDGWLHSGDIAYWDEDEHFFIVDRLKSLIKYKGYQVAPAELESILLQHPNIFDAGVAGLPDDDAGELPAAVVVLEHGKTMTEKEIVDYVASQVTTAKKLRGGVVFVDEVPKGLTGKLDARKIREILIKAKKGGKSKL

Chain of Concanavalin-A (Canavalia ensiformis) (P02866 whole entry, looked up): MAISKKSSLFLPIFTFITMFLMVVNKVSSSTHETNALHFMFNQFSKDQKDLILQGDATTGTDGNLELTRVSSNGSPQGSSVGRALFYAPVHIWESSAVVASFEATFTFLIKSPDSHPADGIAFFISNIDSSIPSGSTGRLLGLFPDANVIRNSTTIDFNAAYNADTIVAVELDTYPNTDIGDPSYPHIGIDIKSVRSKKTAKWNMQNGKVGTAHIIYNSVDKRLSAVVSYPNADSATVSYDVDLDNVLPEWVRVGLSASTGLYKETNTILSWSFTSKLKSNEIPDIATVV
Chain of Fibroblast growth factor 2 (Homo sapiens) (P09038 whole entry, looked up): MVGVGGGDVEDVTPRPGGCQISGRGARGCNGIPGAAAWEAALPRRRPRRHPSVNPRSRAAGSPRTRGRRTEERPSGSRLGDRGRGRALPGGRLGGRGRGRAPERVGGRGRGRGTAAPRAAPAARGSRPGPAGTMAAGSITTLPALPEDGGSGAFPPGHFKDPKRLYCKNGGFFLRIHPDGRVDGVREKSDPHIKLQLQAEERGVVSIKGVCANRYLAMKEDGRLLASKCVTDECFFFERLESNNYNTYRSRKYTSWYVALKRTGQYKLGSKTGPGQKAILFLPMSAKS
Chain of Focal adhesion kinase 1 (Homo sapiens) (Q05397 whole entry, looked up): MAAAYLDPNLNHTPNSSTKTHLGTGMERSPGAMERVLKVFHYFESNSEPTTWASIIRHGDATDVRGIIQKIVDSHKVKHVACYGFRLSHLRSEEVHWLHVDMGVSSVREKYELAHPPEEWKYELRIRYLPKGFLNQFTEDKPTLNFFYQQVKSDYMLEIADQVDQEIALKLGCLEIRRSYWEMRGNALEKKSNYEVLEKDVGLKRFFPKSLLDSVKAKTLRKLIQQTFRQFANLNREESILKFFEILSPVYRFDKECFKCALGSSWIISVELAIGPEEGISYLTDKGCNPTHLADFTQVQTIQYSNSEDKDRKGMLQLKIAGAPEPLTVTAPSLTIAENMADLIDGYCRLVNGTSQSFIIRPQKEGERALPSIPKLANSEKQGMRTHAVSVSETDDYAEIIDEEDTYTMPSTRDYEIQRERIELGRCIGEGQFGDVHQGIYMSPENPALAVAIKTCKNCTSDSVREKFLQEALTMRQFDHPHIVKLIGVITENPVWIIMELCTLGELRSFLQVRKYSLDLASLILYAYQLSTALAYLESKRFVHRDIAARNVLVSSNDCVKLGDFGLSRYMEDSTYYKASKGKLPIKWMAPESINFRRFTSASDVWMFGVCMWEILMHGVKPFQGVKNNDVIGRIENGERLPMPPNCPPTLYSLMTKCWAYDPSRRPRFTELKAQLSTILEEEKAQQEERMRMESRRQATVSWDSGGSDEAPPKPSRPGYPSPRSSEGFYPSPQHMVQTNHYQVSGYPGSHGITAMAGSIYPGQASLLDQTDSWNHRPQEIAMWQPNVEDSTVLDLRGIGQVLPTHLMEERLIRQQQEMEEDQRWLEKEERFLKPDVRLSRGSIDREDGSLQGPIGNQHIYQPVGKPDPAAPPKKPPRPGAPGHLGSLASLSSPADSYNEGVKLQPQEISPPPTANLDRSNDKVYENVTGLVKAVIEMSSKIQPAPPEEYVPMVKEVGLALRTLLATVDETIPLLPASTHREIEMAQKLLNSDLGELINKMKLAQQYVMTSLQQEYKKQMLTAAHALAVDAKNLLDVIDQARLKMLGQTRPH
Chain of Albumin (Bos taurus) (P02769 whole entry, looked up): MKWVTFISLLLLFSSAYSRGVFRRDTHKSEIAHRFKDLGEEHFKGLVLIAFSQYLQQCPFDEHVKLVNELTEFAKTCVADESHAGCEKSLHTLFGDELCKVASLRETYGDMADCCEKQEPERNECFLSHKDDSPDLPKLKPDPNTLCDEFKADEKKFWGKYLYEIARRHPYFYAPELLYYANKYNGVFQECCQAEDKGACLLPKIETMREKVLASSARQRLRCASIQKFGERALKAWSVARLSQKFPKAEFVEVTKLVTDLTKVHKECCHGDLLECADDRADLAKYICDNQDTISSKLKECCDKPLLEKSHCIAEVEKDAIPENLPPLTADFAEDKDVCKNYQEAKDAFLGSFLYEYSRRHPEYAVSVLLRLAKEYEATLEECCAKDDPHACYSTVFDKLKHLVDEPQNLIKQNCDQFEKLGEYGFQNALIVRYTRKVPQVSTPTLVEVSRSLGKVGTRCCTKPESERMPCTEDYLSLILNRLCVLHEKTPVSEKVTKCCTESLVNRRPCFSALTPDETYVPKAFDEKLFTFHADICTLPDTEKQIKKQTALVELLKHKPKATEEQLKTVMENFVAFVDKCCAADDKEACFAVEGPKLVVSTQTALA
Chain of Follistatin (Homo sapiens) (P19883 whole entry, looked up): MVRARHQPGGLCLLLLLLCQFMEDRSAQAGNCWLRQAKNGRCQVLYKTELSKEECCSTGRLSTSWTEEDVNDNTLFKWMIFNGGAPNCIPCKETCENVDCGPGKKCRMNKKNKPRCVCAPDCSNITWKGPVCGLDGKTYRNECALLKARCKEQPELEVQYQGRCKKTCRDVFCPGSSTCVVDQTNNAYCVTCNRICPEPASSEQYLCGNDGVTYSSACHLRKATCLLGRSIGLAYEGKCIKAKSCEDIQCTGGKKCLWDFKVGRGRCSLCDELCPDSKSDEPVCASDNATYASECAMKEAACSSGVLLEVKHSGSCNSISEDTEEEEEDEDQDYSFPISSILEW

| Structure (SMILES) | composite z-score (Albumin (Bos taurus)) | composite Z-score [1] | composite z-score [2] | composite z-score [3] | composite z-score [4] | composite z-score [5] | composite z-score [6] | composite z-score (Sam68 (KHDRBS1)) | composite z-score [7] | composite z-score [8] | composite z-score [9] | composite z-score [10] | composite z-score [11] | composite z-score [12] | composite z-score [13] | composite z-score [14] | z-score [15] | composite z-score (Lefty1) | composite z-score [16] | z-score [17] |
| --- | --- | --- | --- | --- | --- | --- | --- | --- | --- | --- | --- | --- | --- | --- | --- | --- | --- | --- | --- | --- |
| COC(=O)[C@@]1(Cc2ccc(OC)cc2)[C@H]2c3cc(C(=O)N4CCCC4)n(CCc4c[nH]c5ccc(O)cc45)c3C[C@H]2CN1C(=O)c1ccccc1 | 0.863 | 0.714 (inactive) | 0.298 | 0.0409 | 0.774 | 2.05 | 0.441 | 1.34 | -0.135 | 0.992 | 0.256 | 1.23 | 0.594 | 0.948 | 1.16 | 0.0628 | 0.623 | 0.111 | 0.92 | -1.31 (inactive) |
| CN1C2C=C(CCCO)C(C3C(=O)N(C(N)=O)C(=O)C32)C1C1CC1 (stereo not given) | -0.0873 | -1.14 (inactive) | -0.272 | -0.14 | 0.234 | 0.043 | -0.182 | 0.0346 | -0.0334 | 0.31 | 0.352 | 0.186 | -0.158 | 0.481 | -0.0169 | -0.148 | 0.771 | 0.145 | -0.123 | -0.938 (inactive) |
| COc1cc(NN2C(C(O)c3ccc(N(C)C)cc3)C=CC3C(=O)N(c4ccccc4)C(=O)C32)cc(OC)c1OC (stereo not given) | 0.353 | 0.785 (inactive) | 0.448 | 0.0606 | 0.192 | 0.68 | -0.196 | 0.913 | -0.148 | 0.0693 | 0.555 | 1.03 | 0.0507 | 0.945 | 1.22 | -0.223 | 0.0531 | 0.0646 | 0.885 | 0.11 (inactive) |
| COCCCNC(=O)[C@@]1(CCC(=O)OC(C)(C)C)N=C(c2ccc(OCCCO)cc2)O[C@H]1c1ccccc1N=[N+]=[N-] | 0.945 | 0.289 (inactive) | 0.26 | 0.325 | 0.62 | 2.01 | 0.843 | 1.25 | 0.279 | 1.16 | 3.41 | 1.26 | 1.04 | 1.05 | 1.1 | 1.15 | 2.07 | -0.167 | 0.548 | -7.45 (inactive) |
